Assay [1] is described as follows: Primary redox qHTS assay for identification of artifact compounds. (AID 1845223).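 Note: 0% = DMSO and 100% = reference compound.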 Put shortly:
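Redox-cycling detection via DTT (250 uM final) oxidation coupled to Amplex Red (25 uM)/HRP (250 mU/mL) in HBSS. 15 min preincubation plus 30 min after DTT, room temperature. Ex/Em 525/598 nm; 4-parameter Hill fit against DMSO and 10 uM DA3003.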
In general terms: qHTS replaces the single test concentration by a dilution series.

For assay [2], the system named is Nanoluciferase (engineered Oplophorus gracilirostris luciferase). Briefly: Primary Nanoluciferase (NLuc) qHTS assay for identification of artifact compounds. (AID 1845222).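 Note: NLuc secreted into diluted conditioned medium of S16 cells; series mostly up to about 54 µM; 0% = DMSO and -100% = no enzyme.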 Put shortly: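 S16 cell supernatant NLuc, 1:55; cpds qHTS; 15 min RT dark; Nano-Glo substrate 1:100, 5 min; luminescence; Hill fit of % inhibition.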
Assay [3] deals with Cytochrome P450 3A4 (Homo sapiens) (UniProt P08684). As to the kind of experiment: qHTS for inhibitors of CYP3A4 against the NCATS DSHEA and TCM libraries (AID 1919971). Note: potency is the fitted concentration of half-maximal effect. A digest of the protocol: (§1)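 Concentration-response screening with isoform-matched pro-luciferin substrates. The CYP reaction was initiated by NADPH regenerating solution and ran 30-45 min in darkness at room temperature.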

The target of assay [4] is Cytochrome P450 2D6 (Homo sapiens) (UniProt P10635). As to the kind of experiment: qHTS for inhibitors of CYP2D6 against the NCATS DSHEA and TCM libraries (AID 1919972). Note: % is set by controls: 0 for no effect and ±100 for the full control effect. Put shortly:
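CYP2D6 enzyme with pro-luciferin substrate in manufacturer buffer (typically 100 mM KPO4), preincubated 15 min RT with substances (most at 19.5 nM upward); NADPH regeneration system (1x) started 30–45 min RT reaction; P450-Glo luminescence read after 30 min; quinidine as intraplate control.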

In assay [5] the target is Cytochrome P450 2C9 (Homo sapiens) (UniProt P11712). Briefly: qHTS for inhibitors of CYP2C9 against the NCATS DSHEA and TCM libraries (AID 1919973). Note: potency is the fitted concentration of half-maximal effect. A digest of the protocol:
as §1

Assay [6] has as its target Cytochrome P450 2C19 (Homo sapiens) (UniProt P33261). As to the kind of experiment: qHTS for inhibitors of CYP2C19 against the NCATS DSHEA and TCM libraries (AID 1919974).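 Note: luminescence from luciferin released by CYP2C19 oxidation of a pro-luciferin substrate; potency is the fitted concentration of half-maximal effect.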 Put shortly:
as §1

Assay [7] can be described thus: KB-3-1 P-gp reporter qHTS against the NCATS DSHEA and TCM libraries (AID 1919975). Note: 0% is about no effect. Put shortly:
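Cell viability by CellTiter-Glo luminescence following ~72 h compound exposure (concentration-response). Uses parental, non-P-gp-overexpressing KB-3-1 line, 500 cells/well in DMEM/10% FBS, attached ~4 h before dosing.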

Assay [8] concerns the target Cytochrome P450 1A2 (Homo sapiens) (UniProt P05177). As to the kind of experiment: qHTS for inhibitors of CYPIA2 against the NCATS DSHEA and TCM libraries (AID 1919976). Note: potency is the fitted concentration of half-maximal effect. A digest of the protocol: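 Enzyme and pro-luciferin substrate, or substrate alone as no-enzyme background, are pre-incubated with test samples for 15 min at room temperature. NADPH regeneration system (1x final) initiates a 30-45 min dark reaction; luciferase detection reagent follows before luminescence reading.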

Assay [9] is described as follows: qHTS Counterscreen for compound interference against the NCATS DSHEA and TCM libraries (AID 1919978).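 Note: compounds preincubated with 1 µM D-luciferin or buffer before detection reagent; % of control where 0% means no effect.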 To be noted: firefly luciferase detection reagent interference, luminescence. Put shortly:
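With 1 uM D-luciferin or phosphate buffer only, compounds at final 19.5 nM–39.8 uM were incubated for 15 min at room temperature. Luciferase detection reagent was then added, and luminescence was measured after a further 30 min at room temperature.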

Assay [10] can be described thus: Dual reporter qHTS for agonist of Pregnane X Receptor (hPXR) against the NCATS DSHEA and TCM libraries: Fluorescence readout (AID 1920058). Note: 0% is about no effect. A digest of the protocol: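 Cells were plated at 2000 per well and allowed to attach for 5 h. Test substances were pinned in and incubated roughly 24 h. CellTiter-Fluor was then added and fluorescence measured after 1 h.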

Unmarked numbers belong to inactive results. Inconclusive results are not listed. Active and inactive are the calls of the source. Calls come from the whole dose curve; as a rule, active = well fitted curve in the direction sought with a large enough effect; inconclusive = small, poorly fitted or top-dose-only effect, or another doubt; inactive = no such curve, though single readings can be large; an effect the other way counts as inactive or inconclusive. Where a SMILES comes first, the peptide text is derived from it. The star is where a group is joined. βNA = c1ccc2cc(N*)ccc2c1; Cbz = O=C(OCc1ccccc1)*; PhAc = O=C(Cc1ccccc1)*

Chain of Cytochrome P450 2C19 (Homo sapiens) (P33261 whole entry, looked up): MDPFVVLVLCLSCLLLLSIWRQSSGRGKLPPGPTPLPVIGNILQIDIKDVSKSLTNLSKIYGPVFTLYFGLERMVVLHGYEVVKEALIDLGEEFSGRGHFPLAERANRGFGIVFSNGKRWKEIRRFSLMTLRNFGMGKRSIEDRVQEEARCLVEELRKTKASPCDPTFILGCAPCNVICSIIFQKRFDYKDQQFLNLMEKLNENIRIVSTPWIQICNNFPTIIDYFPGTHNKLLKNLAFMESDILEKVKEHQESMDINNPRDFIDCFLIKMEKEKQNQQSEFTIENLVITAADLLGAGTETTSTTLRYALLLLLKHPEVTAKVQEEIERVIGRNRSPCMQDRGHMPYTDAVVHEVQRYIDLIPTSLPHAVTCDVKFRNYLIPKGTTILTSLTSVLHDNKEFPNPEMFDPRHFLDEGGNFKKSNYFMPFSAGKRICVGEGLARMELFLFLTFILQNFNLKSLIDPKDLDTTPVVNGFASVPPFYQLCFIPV
Chain of Cytochrome P450 1A2 (Homo sapiens) (P05177 whole entry, looked up): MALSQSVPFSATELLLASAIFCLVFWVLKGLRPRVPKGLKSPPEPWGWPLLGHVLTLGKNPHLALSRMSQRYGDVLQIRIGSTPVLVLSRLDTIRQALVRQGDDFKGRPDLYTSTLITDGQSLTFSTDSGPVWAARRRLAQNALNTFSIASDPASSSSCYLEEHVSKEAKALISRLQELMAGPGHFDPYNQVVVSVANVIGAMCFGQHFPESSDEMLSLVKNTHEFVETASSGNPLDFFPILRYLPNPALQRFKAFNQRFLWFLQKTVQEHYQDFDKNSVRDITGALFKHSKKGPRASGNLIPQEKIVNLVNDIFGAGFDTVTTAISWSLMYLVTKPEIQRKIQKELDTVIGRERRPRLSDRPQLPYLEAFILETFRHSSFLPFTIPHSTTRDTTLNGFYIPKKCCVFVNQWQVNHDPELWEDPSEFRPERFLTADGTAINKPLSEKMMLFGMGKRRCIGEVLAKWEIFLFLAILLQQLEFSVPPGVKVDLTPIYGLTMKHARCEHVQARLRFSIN
Chain of Cytochrome P450 2D6 (Homo sapiens) (P10635 whole entry, looked up): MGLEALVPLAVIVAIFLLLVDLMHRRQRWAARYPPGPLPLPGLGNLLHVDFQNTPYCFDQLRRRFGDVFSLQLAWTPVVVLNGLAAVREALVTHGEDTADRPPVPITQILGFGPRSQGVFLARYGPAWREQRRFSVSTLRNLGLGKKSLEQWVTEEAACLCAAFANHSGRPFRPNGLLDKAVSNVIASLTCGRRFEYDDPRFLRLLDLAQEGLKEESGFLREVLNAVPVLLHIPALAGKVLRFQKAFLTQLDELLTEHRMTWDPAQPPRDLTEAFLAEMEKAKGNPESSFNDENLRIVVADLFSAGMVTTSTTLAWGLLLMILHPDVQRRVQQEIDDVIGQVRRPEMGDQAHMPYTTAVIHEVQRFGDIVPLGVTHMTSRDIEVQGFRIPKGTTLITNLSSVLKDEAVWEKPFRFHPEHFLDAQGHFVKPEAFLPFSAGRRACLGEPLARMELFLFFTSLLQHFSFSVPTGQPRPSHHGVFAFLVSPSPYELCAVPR
Chain of Cytochrome P450 3A4 (Homo sapiens) (P08684 whole entry, looked up, canonical isoform): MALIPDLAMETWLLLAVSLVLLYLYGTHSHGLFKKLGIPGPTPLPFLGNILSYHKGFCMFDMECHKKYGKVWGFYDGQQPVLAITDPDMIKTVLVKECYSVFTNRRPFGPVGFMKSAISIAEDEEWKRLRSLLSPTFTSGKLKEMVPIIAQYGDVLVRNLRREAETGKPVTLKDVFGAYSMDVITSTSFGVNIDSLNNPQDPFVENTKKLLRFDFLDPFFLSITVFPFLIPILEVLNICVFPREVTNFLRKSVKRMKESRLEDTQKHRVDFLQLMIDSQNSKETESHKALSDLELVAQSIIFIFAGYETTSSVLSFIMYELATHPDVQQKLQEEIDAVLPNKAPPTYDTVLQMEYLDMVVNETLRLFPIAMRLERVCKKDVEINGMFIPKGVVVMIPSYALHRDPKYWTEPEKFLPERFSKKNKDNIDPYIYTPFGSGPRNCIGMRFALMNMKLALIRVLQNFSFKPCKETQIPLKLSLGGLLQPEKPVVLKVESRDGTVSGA
Chain of Cytochrome P450 2C9 (Homo sapiens) (P11712 whole entry, looked up): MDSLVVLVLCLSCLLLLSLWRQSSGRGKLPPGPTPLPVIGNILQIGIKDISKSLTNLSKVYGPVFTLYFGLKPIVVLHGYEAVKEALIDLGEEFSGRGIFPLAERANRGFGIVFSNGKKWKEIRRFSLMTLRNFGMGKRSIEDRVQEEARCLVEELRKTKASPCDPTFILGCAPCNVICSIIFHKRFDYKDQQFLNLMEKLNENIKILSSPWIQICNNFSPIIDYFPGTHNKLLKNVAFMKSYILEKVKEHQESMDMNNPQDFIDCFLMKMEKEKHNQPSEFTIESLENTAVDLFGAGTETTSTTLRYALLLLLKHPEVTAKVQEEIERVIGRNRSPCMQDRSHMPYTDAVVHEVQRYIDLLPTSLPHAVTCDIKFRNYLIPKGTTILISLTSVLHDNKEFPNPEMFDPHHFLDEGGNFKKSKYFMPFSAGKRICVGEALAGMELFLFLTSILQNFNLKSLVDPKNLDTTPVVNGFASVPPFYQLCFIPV

As to `COc1ccccc1Oc1c(NS(=O)(=O)c2ccc(C)cn2)nc(-c2ccncc2)nc1OC`, the Potency entry in [1] was “inactive”.
In the case of `C[C@]1(C2CCCC2)Cc2cc(OCC(=O)O)c(Cl)c(Cl)c2C1=O`, the Potency result in assay [2] and in assay [1] was “inactive” each time.
In the case of `C=C1[C@@H]2CC[C@@]3(C)[C@H](c4ccoc4)OC(=O)C[C@]13O[C@H]1CC(=O)C(C)(C)[C@H](C(O)C(=O)OC)[C@]12C` (stereo not given in full), the Potency result in assay [1] is “inactive”.
With `C[C@@H]1C(=O)O[C@H]2[C@H]1CC[C@@]1(C)C(=O)C=C[C@@](C)(O)[C@H]21`, the Potency entry in assay [2] and in assay [1] was “inactive” in each case.
With `COC(=O)C1=CO[C@@H](O[C@@H]2O[C@H](CO)[C@@H](O)[C@H](O)[C@H]2O)[C@@H]2[C@@H](C(=O)O)CC[C@H]12`, the Potency entry in assay [1] was “inactive”.
The same measure, in the same setting: in the case of `CSCC1OC(n2cnc3c(=O)[nH]cnc32)C(O)C1O` (stereo not given) it was “inactive”.
For the compound `COc1ccc(CCC(=O)O)c(O[C@@H]2O[C@H](CO)[C@@H](O)[C@H](O)[C@H]2O)c1`, the Potency entry in assay [2] and in assay [1] was “inactive” each time.
Regarding `COc1ccc(-n2c(SCC#N)nc3sc4c(c3c2=O)CCCC4)cc1`, the Potency entry in [2] and in assay [1] was “inactive” each time.
Take `CCOC(=O)CNC(=O)[C@@H]1CCCN1C(=O)Cc1ccccc1` (PhAc-Pro-Gly-OEt): the Potency entry in assay [2] and in [1] was “inactive” in each case.
Consider `CC(C)(O)C1OC1C1=CC(=O)C2(C)OC2C1O` (stereo not given), for which the Potency result in [1] is “inactive”.
In the case of `CC(C)CC(NC(=O)OCc1ccccc1)C(=O)NC(CC(C)C)C(=O)NC(CCC(=O)O)C(=O)Nc1ccc2ccccc2c1` (stereo not drawn) (Cbz-Leu-Leu-Glu-βNA; configuration not given here), the Potency entry in [2] and in assay [1] was “inactive” each time.
Consider `CC(=O)O[C@@H]1C[C@@H](C)[C@](O)(CCC2=CC(=O)OC2)[C@@]2(C)CCCC(C)(C)C12` (stereo not given in full), for which the Potency was 4.47 µM (active) in [3], 8.91 µM (active) in assay [5], 2.82 µM (active) in assay [6] and 3.98 µM (active) in assay [8]. For the same compound, the compound was classed as inactive in [4], in assay [7] and in assay [10]. In assay [9], the max response was -1.72%.

For the origin of these results see PubChem BioAssay (NCATS).
